# High-throughput results: PubChem, National Center for Advancing Translational Sciences (NCATS)
# gsp antagonist: qHTS for Antagonists of gsp, the Etiologic Mutation Responsible for Fibrous Dysplasia/McCune-Albright Syndrome: qHTS. gsp-mutant cells, cAMP HTRF, 30 min. Potency, µM (series often up to 76.9 µM), actives largely listed as inhibitors. 340,000 compounds, 0.4% hits. AID 624288, 2012; calls by dose curve; cell line not stated here;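 note: intracellular cAMP measured with PDE inhibitor Ro 20-1724 present during compound exposure; nearly all actives have a fitted effect of over 65% in size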
#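 Cells in G418 medium, seeded 16-24 h, 37C; buffer exchange to DPBS + 1 mM CaCl2, 0.5 mM MgCl2, 0.05% BSA; cpds in DMSO + […] (300 uM stock), 30 min 37C; HTRF cAMP detection.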
# gsp agonist: qHTS for Agonist of gsp, the Etiologic Mutation Responsible for Fibrous Dysplasia/McCune-Albright Syndrome: qHTS; gsp mutant cells, cAMP HTRF, 30 min; Potency, µM (titrated, usually from 76.9 µM), most hits filed as activators; 340,000 compounds, 0.13% hits; AID 624287, 2012; active = well fitted activation curve with a large enough effect; inconclusive = small, poorly fitted or top-dose-only effect, or another doubt; inactive = no such curve, though single readings can be large or run the other way; cell line not stated here;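 note: phosphodiesterase inhibitor Ro 20-1724 added with compounds to block cAMP breakdown; nearly all actives have a fitted effect of over 60% in size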
#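 Cells in DMEM/10% FBS with G418 were pretreated with compounds in DMSO plus […] (300 uM stock) for 30 min at 37C. cAMP was measured by HTRF (cAMP-d2 plus anti-cAMP antibody-K) after 30 min at room temperature.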
# Mito fusion act: qHTS Assay for Small Molecule Inhibitors of Mitochondrial Division or Activators of Mitochondrial Fusion; S. cerevisiae fusion-defective mutant growth rescue, CellTiterGlo 48 h; Potency, µM (series often up to 46.1 µM), actives largely listed as activators; 320,000 compounds, 0.23% hits; AID 485298, 2010; note: nearly all actives have a fitted effect of over 45% in size
#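 Growth-rescue viability read-out: after 48 h at the non-permissive 37C in glycerol/ethanol YPEG, yeast mitochondrial fusion mutants are measured by CellTiterGlo luminescence; compounds (23 nl pinned per well) restoring growth score as division inhibitors or fusion activators.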
# 12-LOX inh: Primary qHTS assay for inhibitors of human arachidonate 12S-lipoxygenase (ALOX12): Round 2. purified 12hLO, xylenol orange hydroperoxide absorbance. Potency, µM (top dose mostly 108 µM), most hits filed as inhibitors. 580,000 compounds, 1.1% hits. AID 1671190, 2021
# Target sequence (P18054 whole entry, looked up): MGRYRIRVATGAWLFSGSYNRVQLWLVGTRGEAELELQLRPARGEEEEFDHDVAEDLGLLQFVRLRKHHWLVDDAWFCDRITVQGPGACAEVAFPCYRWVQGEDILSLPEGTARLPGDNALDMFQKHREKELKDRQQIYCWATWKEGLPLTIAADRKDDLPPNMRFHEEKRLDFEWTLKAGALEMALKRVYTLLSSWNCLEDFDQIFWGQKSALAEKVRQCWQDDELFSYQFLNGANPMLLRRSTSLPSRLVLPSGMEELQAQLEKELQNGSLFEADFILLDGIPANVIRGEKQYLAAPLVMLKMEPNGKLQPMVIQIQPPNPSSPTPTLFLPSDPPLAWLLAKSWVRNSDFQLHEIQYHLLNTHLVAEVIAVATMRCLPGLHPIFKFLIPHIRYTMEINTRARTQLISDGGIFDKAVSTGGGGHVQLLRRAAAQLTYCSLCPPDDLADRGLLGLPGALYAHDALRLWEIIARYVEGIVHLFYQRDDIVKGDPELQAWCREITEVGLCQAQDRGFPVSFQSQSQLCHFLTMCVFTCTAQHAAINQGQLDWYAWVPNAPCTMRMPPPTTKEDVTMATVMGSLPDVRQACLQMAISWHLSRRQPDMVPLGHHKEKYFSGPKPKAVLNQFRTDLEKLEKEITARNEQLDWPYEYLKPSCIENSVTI
#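 Purified human 12hLO at 150 nM in 25 mM Hepes, 0.01% Triton X-100, pH 7.0, preincubated 15 min at room temperature with compound. Reaction started with 40 uM arachidonic acid, 30 min at room temperature. Hydroperoxide measured by Fe-xylenol orange, 573/405 nm absorbance ratio.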
# FUS suppressor: qHTS for Suppressors of FUS Proteinopathy: Primary screen using FUS-linked yeast assay | S. cerevisiae FUS-expressing, growth rescue, OD600, 24 h | Potency, µM (highest dose often 76.6 µM), most hits filed as activators | 390,000 compounds, 0.24% hits | AID 1347120, 2019; note: nearly all actives have a fitted effect of over 55% in size
#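 Steps: raffinose overnight preculture; dilution to OD 0.005 in 2% galactose minimal medium; compound addition (concentration series); 24hr at 30C, 99% humidity; absorbance read at 600 nm.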
# Numbers stand for hits; – = inactive; ? = inconclusive; · = not tested or not shown; ! = a repeat was not active; [ ] = dose if it differs, or a comment. The list is not random: actives were taken first. Their share in the collection is about 1.6%. Unless noted, calls come from the whole dose curve; as a rule, active = well fitted curve in the direction sought with a large enough effect; inconclusive = small, poorly fitted or top-dose-only effect, or another doubt; inactive = no such curve, though single readings can be large; an effect the other way counts as inactive or inconclusive.
SMILES,gsp antagonist,gsp agonist,Mito fusion act,12-LOX inh,FUS suppressor
CN(CC1CC1)C(=O)c1cc(=O)[nH]c2ccc(S(=O)(=O)Nc3ccc(F)cc3)cc12,·,·,·,–,·
Cc1nc2ccccn2c1-c1ccnc(=S)[nH]1,–,–[15.4 µM],–,16µM,–
COc1ccc(C2CC(=O)N3CN(Cc4ccco4)CSC3=C2C#N)cc1 (stereo not given),–,–,–,?,?
Cc1cc(OCCN2CC(C)OC(C)C2)ccc1[N+](=O)[O-] (stereo not given),–,–,–,?,–
Cc1ccc(-c2cc(-c3ccccc3)c(C#N)c(N)n2)o1,–,–,–,0.794µM,?
COc1ccc(-[n+]2c(C)cc(/C=C3\Sc4ccccc4N3C)cc2C)cc1,–,–,–,?,–
CC(C)CCNC(=O)c1ccc2c(c1)ncn2C1CCCC1,7.9µM,–[15.4 µM],–,–,–
Cc1cc(=O)[nH]c(N/N=C/c2cc(C)n(-c3ccccc3)c2C)n1,–,–[15.4 µM],–,–,31.6µM
Cc1ccc(NC(=S)Nc2cccnc2)c(S(=O)(=O)N2CCCCC2)c1,–,?,–,?,35µM
O=C(CSc1nnc(-c2ccccc2)c(-c2ccccc2)n1)NC(=O)NCc1ccccc1,·,·,·,–,·
Cc1nc2cc(NS(=O)(=O)c3ccc(C#N)cc3)ccc2o1,·,·,·,–,·
COc1ccc(OC)c(/C=C/C(=O)N2CCN(S(=O)(=O)c3cc(C)ccc3C)CC2)c1,?,–,–,–,32µM
COCCn1cnnc1SCc1ccc(Cl)cc1,·,·,·,–,·
Cc1cc(C)c(S(=O)(=O)Nc2cccc(-c3cn4ccc(C)cc4n3)c2)c(C)c1,·,·,·,–,·
CN(C)/C=C/c1onc(-c2ccccc2Cl)c1C#N,11µM,–[15.4 µM],–,?,–
CCCCCOc1ccc(/C=c2\sc3nc(=O)c(-c4ccccc4)nn3c2=O)cc1OC,–,–,–,–,·
CCCCn1nc(C(=O)Nc2ccc(Cl)cc2)c2ccccc2c1=O,·,·,·,–,·
Cc1ccc(/C=C2/C(=O)ON=C2c2ccccc2)o1,–,–,–,10µM,–
S=c1[nH]c2ccc(Cl)cc2[nH]1,–,–,–,?,–
CC(C)Oc1ccc(CNC(=O)Cn2ccc3cc(S(=O)(=O)N4CCCC4)ccc32)cc1,–,–,–,–,–
CCOC(=O)N1CCN(CC(=O)Nc2oc3ccc(Cl)cc3c(=O)c2-c2ccc(C)cc2)CC1,·,·,·,–,·
COc1ccc(OCC(=O)NC(=S)NNC(=O)COc2ccc(Br)cc2Cl)cc1,·,–[15.4 µM],–,14µM,–
O=S(=O)(c1cccc(NC(=S)N2CCN(c3cccc(Cl)c3)CC2)c1)C(F)F,32µM,–[15.4 µM],–,–,–
CN(C)/C=C/C(=O)c1ccc(Br)cc1,–,–,–,7.9µM,–
Cc1ccc(-n2sc3ccccc3c2=O)cc1,–,–,–,1.1µM,–
SMILES,gsp antagonist,gsp agonist,Mito fusion act,12-LOX inh,FUS suppressor
CCc1nnc(NC(=O)c2cc(-c3ccc(C)o3)nc3ccccc23)s1,–,–,–,6.31µM,·
CN(C)S(=O)(=O)Oc1ccsc1C(=O)Nc1ccccc1Cl,28.2µM,–,–,–,–
COc1ccc(NC(=O)c2cc(-c3ccccc3O)on2)cc1OC,·,·,·,0.63µM,·
Cn1cnc(S(=O)(=O)N2CCOc3ccc(CN4CCc5ccccc5C4)cc3C2)c1,·,·,·,–,·
N#C/C(=C\c1ccc(Cl)cc1Cl)c1nc(-c2cccc(Cl)c2)cs1,·,·,·,–,–
CN(CC(=O)Nc1ccc(F)cc1)C(=O)c1cccc(S(=O)(=O)N2CCN(c3ccccc3)CC2)c1,–,–[15.4 µM],–,–,?
CSCCC(NC(=O)c1ccc(Cl)cc1)C(=O)OCC(C)=O (stereo not given),–,–[15.4 µM],–,–,–
COc1ccc2nc(Nc3nc(C)c(Cc4ccccc4Cl)c(=O)[nH]3)nc(C)c2c1,·,·,·,–,·
CCN1C(=O)[C@@H]2[C@@H](c3ccc(-c4ccc(OC)cc4)cc3)N3CCC[C@@]3(C(=O)OC)[C@@H]2C1=O,–,–,–,?,–
CCN1C(=O)[C@H]2[C@@H](c3ccc(-c4ccc(Cl)c(Cl)c4)c(OC)c3)N3CCCC[C@@]3(C(=O)OC)[C@H]2C1=O,–,–,·,–,25µM
COc1ccc2c(=O)c(-c3ccccc3)coc2c1,–,–,–,–,–
O=C1NC[C@@H](CCCCN2C[C@H](Cc3ccc(O)cc3)N(CC3CCCCC3)C(=O)C2=O)N(CC2CCCCC2)C1=O,·,·,·,22.4µM,–
CCOC(=O)c1ccc(N2CCN(C(C)=O)CC2)c(NC(=O)c2cccnc2)c1,50.1µM,–,–,–,–
Cc1nc2c(ccc3nc(NC(=O)Cc4cccc5ccccc45)sc32)s1,–,–,11µM,–,–
O=C(O)c1ccc2c(c1)C1C=CCC1C(c1cc3c(cc1Br)OCO3)N2 (stereo not given),–,–,11.2µM,?,–
CC(=O)Nc1cc(-c2ccc(CO)cc2)cn2c(-c3ccc(F)cc3)cnc12,·,·,·,44.7µM,–
CCOC(=O)c1cc2c(=O)n3ccccc3nc2n(Cc2ccco2)c1=NC(=O)c1cccnc1,–,?,–,?,32µM
Cc1oc(-c2ccc(C(=O)N(C)Cc3ccccc3)cc2)nc1CN1CCc2ccccc21,·,·,·,–,20µM
Cc1cc(C(=O)OCCOc2ccccc2)c2ccccc2n1,·,·,·,–,·
COc1ccc(-c2cc3ccc(OS(C)(=O)=O)cc3oc2=O)c(OC)c1,·,·,·,–,·
Clc1cccc(-c2nn3c(Cn4cnc5ccccc54)nnc3s2)c1,–,–,–,10µM!,–
O=C1C=CC(=O)N1c1ccc2ccccc2c1,–,–,·,40µM,–
CCn1c(/C=C/c2cn(CC)c3ccccc23)nc2ccccc2c1=O,·,·,·,–,·
Cc1sc(/C=C2\C(=O)ON=C2c2ccccc2)cc1Br,·,·,–,·,·
CCc1ccc2cc3c(cc2n1)C(=O)c1ccccc1-3,·,·,·,7.9µM,–
CCCCn1cc(S(=O)(=O)c2ccc(OCC)cc2)c(=O)c2cc(F)ccc21,·,·,·,–,·
O=C1N/C(=N/Nc2ccccc2)S/C1=C\c1ccccc1,–,–,–,5.6µM,·
